Experimental data: PubChem BioAssay (EPA / NIEHS)
Records with an inconclusive call do not appear. Active and inactive are the calls of the source. How the source made its calls: active means hit-call score of the fitted dose curve at least 0.9, where 1 is the maximum; inconclusive means response in the unintended direction; inactive means score below 0.9.

Experiment: ACEA_ER_AUC_viability: ACEA Biosciences xCELLigence Real-Time Cell Analysis on Estrogen Receptor Agonism for Viability (AID 2283782);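 further: continuous compound exposure with impedance area under curve over 80 h; hit means loss of impedance signal meaning reduced cell growth or viability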
In short: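 T47D cells preconditioned in phenol red-free RPMI with charcoal-stripped FBS, then dosed with 8-point 1:4 series from 100 uM (up to 0.5% DMSO). Impedance monitored up to ~80 h; area-under-curve loss versus DMSO taken as viability.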
For `CCCCOCC`, the outcome was “inactive”.
For `Cc1ncc[nH]1`, the outcome was “inactive”.
With `COCCOC(=O)c1ccccc1C(=O)OCCOC` the outcome was “inactive”.
In the case of `CC/C=C\CCOC(=O)CC`, the outcome is reported as “inactive”.
For `CC1C2CC(CC2C2CCCC(O)C2)C1(C)C` (stereo not given), the AC50 was 84.8 µM (active).
In the case of `O=CN1CCOCC1`, the outcome is reported as “inactive”.
For `COc1cccc(OC)c1O`, the outcome was “inactive”.
In the case of `COC(=O)C=C(C)CCC=C(C)C`, the outcome is reported as “inactive”.
In the case of `Nc1ccc(Cl)c([N+](=O)[O-])c1`, the outcome is reported as “inactive”.
With `CCCCCCOC(=O)CCC` the outcome was “inactive”.
With `CCCCCC(=O)CC` the outcome was “inactive”.
For `CC(C)OCCO`, the outcome was “inactive”.
For `C=C(C#N)C(=O)OCC`, the AC50 was 78.9 µM (active).
With `CCCCCCC(O)CCCCCCCCCCC(=O)O` (stereo not given) the outcome was “inactive”.
With `CC1(C)CCC[C@]2(C)[C@H]3CCO[C@]3(C)CC[C@@H]12` the AC50 was 76.2 µM (active).
For `c1ccc(CCc2ccccc2)cc1`, the outcome was “inactive”.
For `O=C1c2ccccc2C(=O)c2c(O)ccc(O)c21`, the outcome was “inactive”.
For `CC(=O)c1c(C)c([N+](=O)[O-])c(C(C)(C)C)c([N+](=O)[O-])c1C`, the outcome was “inactive”.
In the case of `COC(CC(C)CCCC(C)(C)O)OC` (stereo not given), the outcome is reported as “inactive”.
With `Brc1ccc(Br)c(Br)c1` the AC50 was 34.9 µM (active).
For `O=C(O)CCCCCCCCCCCC(=O)O`, the AC50 was 50 µM (active).
With `COc1ccccc1[N+](=O)[O-]` the outcome was “inactive”.
With `CCOC(=O)C(C#N)=C(c1ccccc1)c1ccccc1` the outcome was “inactive”.
For `CCC1CCCCC1`, the AC50 was 75.8 µM (active).
In the case of `C=CCCC(=O)/C=C/C1C(C)=CCCC1(C)C` (stereo not given), the AC50 is reported as 68.8 µM (active).
In the case of `O=C(O)c1cccnc1C(=O)O`, the outcome is reported as “inactive”.
With `CC=Cc1ccc(OCC)c(O)c1` the outcome was “inactive”.
For `C=C(C)C(=O)OCCOC1CC2CC1C1C=CCC21` (stereo not given), the AC50 was 48.6 µM (active).
For `CCCCCCCC(=O)OCCCCCC`, the outcome was “inactive”.
With `NCc1ccco1` the outcome was “inactive”.
With `CC(=O)C(C)O` (stereo not given) the outcome was “inactive”.
For `CN(C)c1ccncc1`, the AC50 was 32.7 µM (active).
In the case of `Nc1ccc2c(O)cc(S(=O)(=O)O)cc2c1`, the outcome is reported as “inactive”.
With `CCc1ncc(C)[nH]1` the outcome was “inactive”.
With `CC=CC=CCOC(=O)C(C)C` the AC50 was 76.8 µM (active).
